# This is one part of a sample in which hits are shown more often than they occur.
# KDM5B inhibitor – Primary screen for KDM5B Histone Demethylases FDH-coupled qHTS; Lysine-specific demethylase 5B (Homo sapiens), Q9UGL1; KDM5B demethylase, FDH-coupled NADH fluorescence (FDH is formaldehyde dehydrogenase); Potency, µM (titrated, usually from 57.7 µM), most hits filed as inhibitors; 2.6% of 220,000 active; active means well fitted inhibition curve with a large enough effect; further: 0% is about no effect; nearly all actives have a fitted effect of over 70% in size
#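 qHTS format, multiple compound concentrations. Buffer 50 mM HEPES pH 7.5/0.01% Tween-20; 200 nM KDM5BΔAP final; 10 min compound preincubation; substrate-mix levels 12.5 µM peptide, 25 µM α-KG, 0.25 mM NAD⁺; 30 min RT; ΔRFU.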
# Active calls of the source: *; i = inactive. Potency means the concentration at half of the fitted maximal effect.
SMILES,KDM5B inhibitor
COc1cc(/C=C/C(=O)OCc2cc(=O)oc3cc(C)ccc23)ccc1O,i
O=C(CCCc1ccccc1)NCc1nnc2cc(-c3nc(C4CC4)no3)ccn12,28.2µM*
CCNC(=O)C1CCN(CC(C)C)CC1,i
CN(CCc1nc2c([nH]1)CC(C)(C)CNC2=O)c1ccccc1,i
COc1cccc(CN2CC[C@H]3C(=O)NCCCCCCN(Cc4ccncc4)[C@@H]3C2)n1,20µM*
Cc1ccc2c(=O)cc(C(=O)Nc3cccnc3)oc2c1C,i
CC(=O)c1c(-c2ccc(Cl)cc2)nc2n(CCN3CCOCC3)c3ccccc3n12,i
Cc1c(CC(=O)NCCCn2ccnc2)c(=O)oc2cc(O)ccc12,i
COC(=O)N/N=C/c1cc(Cl)cc(Cl)c1OCCCOc1ccccc1,i
COc1ccc(-c2cc(N3CCCC(NC(=O)c4cc(F)ccc4F)C3)n[nH]2)cc1 (stereo not drawn),i
CC(=O)N1CC(CO)C2(CCN(C(=O)c3nccc4ccccc34)CC2)C1 (stereo not drawn),i
COCC(=O)NC1CCC12CCN(C(=O)c1cccs1)CC2 (stereo not drawn),i
COc1ccc(Nc2nccc3c(=O)cc(N4CCOCC4)oc23)cn1,31.6µM*
O=C(Nc1ccc(F)c(F)c1)c1ccc(Cn2ccn3nc4c(c3c2=O)CCCC4)cc1,25.1µM*
COc1ccc(CNC(=O)c2ccc3ccccc3c2)cc1,i
Cc1cccc2ncc(C(=O)N3CCC4(CCNC(=O)CC4)CC3)c(=O)n12,22.4µM*
CC(=O)Nc1ccc(NC(=O)C(C)Br)cc1 (stereo not drawn),i
COC(=O)C1=CN(CC(=O)Nc2c(C)cc(C)cc2C)S(=O)(=O)N=C1C,i
COc1cccc([S+](=O)([O-])N2CCC3(C2)C(=NC2CCCC2)NC(=O)N3c2cc(F)cc(F)c2)c1 (stereo not drawn),i
Cc1cccc(NC(=S)N2CCCCCC2)c1C,i
O=C(c1ccccc1Br)N1CCN(c2cc(-c3cccs3)[nH]n2)CC1,i
CC(C)c1cccc(NC(=O)CCn2ccn3nc4c(c3c2=O)CCCC4)c1,i
Cc1ccc(C)c2sc(N3CCN(C(=O)c4ccco4)CC3)nc12,i
O=[S+]([O-])(NC1CCCN(c2nc3ncccc3o2)C1)c1cccc(C(F)(F)F)c1 (stereo not drawn),i
N#Cc1ccc(F)c(CSc2nnc(N)s2)c1,i
SMILES,KDM5B inhibitor
NC(=O)c1ccc(NC(=O)c2cc3n(n2)CC(c2ccc(Br)cc2)OC3)cc1 (stereo not drawn),25.1µM*
CC(=O)c1ccc(OCc2c(F)cccc2Cl)cc1,i
O=C(Nc1cnc(-c2ccc(Cl)cc2)nc1)c1cccc(F)c1,i
CC(NC(=O)CCCNC(=O)C1CC1)c1ccc(C#N)cc1 (stereo not drawn),i
O=c1c2cc(-c3cccs3)nn2ccn1CC(O)c1ccc(F)cc1 (stereo not drawn),15.8µM*
COc1ccc(CNC(=O)c2cc3n(n2)CC(c2ccc(Cl)cc2)OC3)cc1OC (stereo not drawn),i
CCn1ccc(C(=O)NCC2Cn3cccc3C(=O)N2CC(C)C)n1 (stereo not drawn),i
O=C(O)CNS(=O)(=O)c1ccc(F)c(F)c1F,i
O=c1cc(-c2cccnc2)oc2c(NCC3CCOCC3)nccc12,i
NC1=NC(c2ccccc2)C=C(c2ccccc2)O1 (stereo not drawn),i
CC(C)c1ccccc1NC(=O)/C=C/c1ccc(F)cc1,i
c1coc(-c2ccnc3nc(C4CCC4)nn23)c1,28.2µM*
N#Cc1cccc(-c2ccnc(N[C@H]3CO[C@H]4[C@@H]3OC[C@@H]4NC(=O)N3CCOCC3)n2)c1,31.6µM*
CCOc1ccccc1CN1CCC2(CCN([S+](=O)([O-])c3c(C)noc3C)CC2)Oc2ccccc21,i
O/N=C/c1c(F)cccc1Cl,i
COc1ccc2cc(C(=O)Nc3ccccc3)c(C)nc2c1,i
CC(Sc1ccccc1)C(=O)OCc1nc(N)nc(Nc2ccc(Cl)cc2)n1 (stereo not drawn),i
CCc1noc(-c2nc(Cc3ccccc3C)no2)n1,i
COc1ccc(CN2CC[C@H](c3nnc(-c4ccncc4)o3)C2)cc1,i
C1CNC(c2nc(CCOCC3CCOCC3)no2)C1 (stereo not drawn),i
Cc1nccn1CCCC(=O)N[C@@H]1CCOC[C@H]1OCC(=O)O,i
COc1ccccc1-c1[nH]nc2ncc(-c3ccnc(C)c3)nc12,i
COc1ccc(CN2CCc3oc(C)c(C(=O)NC4CCN(C)CC4)c3C2)cc1,i
CCn1nccc1C(=O)N1CCC(N2C(=O)C(OC)C23CCOCC3)CC1 (stereo not drawn),i
Cc1ccc(C(=O)Nc2ccc(-c3nc4ccc(C)cc4s3)cc2)c(C)c1,i
SMILES,KDM5B inhibitor
O=C(c1ccc(Cl)nc1)N1CCCN(c2nc3ncccc3o2)CC1,i
COCCCn1c(C)cc(C(=O)N2CCCC(CO)CCNC(=O)CC2)c1C (stereo not drawn),i
Cn1nc(C(=O)N2CCCCCC2)c2c1-c1ccsc1CC2,i
C/C(=N/Nc1cccc([N+](=O)[O-])c1)c1ccc(Br)cc1,i
COCc1nnc(NC(=O)CCn2ccc3cc(Br)ccc32)s1,i
CCc1noc(-c2ccn3c(CNC(=O)C4CCC4)nnc3c2)n1,i
CCN1CCCC1CNC(=O)C(C)C (stereo not drawn),i
COC[C@@H]1CN(Cc2cc(F)ccc2F)C[C@H]1C(=O)NC1CC1,i
O=C(Nc1ccc(-c2cccc(F)c2)cc1)C1CCCN1Cc1ccc(CO)o1 (stereo not drawn),i
COc1ccc(-c2cc3nc4c(c(=O)n3[nH]2)CN(C(=O)CCc2ccccc2)CC4)cc1,5.62µM*
CN(C)C[C@@H]1CN(Cc2cccnc2)C[C@H]1NC(=O)c1ccc(C#N)cc1,i
C[S+](=O)([O-])Nc1cccc(-c2cc(-c3cccnc3)c3cncn3c2)c1,35.5µM*
COCCn1cnc2ccc(-c3cccnc3OC)nc2c1=O,39.8µM*
CC(NC(=O)c1cccc(C#N)c1)C(=O)N1CCN(c2ccccn2)CC1 (stereo not drawn),25.1µM*
O=C(CCc1cccnc1)NC1(c2ccc(Br)cc2)CC1,i
COCCn1c(SCc2ccc(OC)c(F)c2)nnc1-c1ccc(Cl)cc1,i
Oc1ccccc1CNC1(Cc2cc(-c3ccc(F)cc3)on2)COC1,i
O=C(c1ccccc1)N1CCn2c(nnc2C2CCCNC2)C1 (stereo not drawn),i
COc1cccc(-c2nc(N3CCOCC3)cc3c2CN(C)C3=O)c1,35.5µM*
Cc1c(-c2ccccc2F)[nH]c2ccc(CNC(=O)Cn3ccc(=O)[nH]c3=O)cc12,31.6µM*
COCCCNC(=O)CSc1ccc(C)cc1C,i
O=S(=O)(c1ccc(Cl)s1)N1CCC(n2c(C(F)(F)F)nc3cccnc32)CC1,i
c1ccc(CC2=NOC3(CCN(Cc4ccccc4)C3)C2)cc1 (stereo not drawn),31.6µM*
O=C(CCC1CCCCC1)NCCC12CC3CC(CC(C3)C1)C2,i
COc1ccc(C(CNC(=O)c2ccc3c(c2)OCCO3)N2CCOCC2)cc1 (stereo not drawn),i
CC(C)C(=O)Nc1ccc(C2(C(=O)N3CCN(c4ccccc4)CC3)CCCCC2)cc1,i
COCC1CN(S(=O)(=O)Cc2ccc(F)cc2)CC12CCNCC2 (stereo not drawn),i

# Assay outcomes as filed in PubChem.
